# Data taken from PMC11062922 (Nature Chemical Biology, 2023).
# Like-named read-outs stand apart in the source and are kept apart here.
# How the values were obtained:
# Design in all cases: species or system human, MV4-11 + K-562 + COLO205 + SK-N-BE2 + OVCAR-8
# ACVR1B = details: read-out: apparent Kd, n = 1
# CSNK1A1 = details: read-out: apparent Kd, n = 1
# CSNK1D = details: read-out: apparent Kd, n = 1
# CSNK1E = details: read-out: apparent Kd, n = 1
# MAP2K4 = details: read-out: apparent Kd; compound concentrations:100 nM and 1000 nM (sheet 'Samples'); n = 1
# ACVR2B = details: read-out: apparent Kd; compound concentrations: 100 nM and 1000 nM (sheet 'Samples'), CATDS: 4.1971231951758399E-2; n = 1
# DDR1 = details: read-out: apparent Kd, compound concentrations: 100 nM and 1000 nM (sheet 'Samples'), n = 1
# DDR2 = details: read-out: apparent Kd, compound concentrations: 100 nM and 1000 nM (sheet 'Samples'), n = 1
# GAK = details: read-out: apparent Kd, compound concentrations: 100 nM and 1000 nM (sheet 'Samples'), n = 1
# MAPK10 = details: read-out: apparent Kd, compound concentrations: 100 nM and 1000 nM (sheet 'Samples'), n = 1
# MAPK14 = details: read-out: apparent Kd, compound concentrations: 100 nM and 1000 nM (sheet 'Samples'), n = 1
# MAPK8 = details: read-out: apparent Kd, compound concentrations: 100 nM and 1000 nM (sheet 'Samples'), n = 1
# MAPK9 = details: read-out: apparent Kd, compound concentrations: 100 nM and 1000 nM (sheet 'Samples'), n = 1
# MAPKAPK2 = details: read-out: apparent Kd, compound concentrations: 100 nM and 1000 nM (sheet 'Samples'), n = 1
# PKN3 = details: read-out: apparent Kd; compound concentrations: 100 nM and 1000 nM (sheet 'Samples'), CATDS: 3.6917744645490899E-2; n = 1
# PRKD2 = details: read-out: apparent Kd; compound concentrations: 100 nM and 1000 nM (sheet 'Samples'), CATDS: 5.3704736783425001E-2; n = 1
# PRKD3 = details: read-out: apparent Kd; compound concentrations: 100 nM and 1000 nM (sheet 'Samples'), CATDS: 4.4266829697393303E-2; n = 1
# RIPK2 = details: read-out: apparent Kd; compound concentrations: 100 nM and 1000 nM (sheet 'Samples'), CATDS: 5.33565185229085E-2; n = 1
# TGFBR1 = details: read-out: apparent Kd; compound concentrations: 100 nM and 1000 nM (sheet 'Samples'), CATDS: 4.4217762618850402E-2; n = 1
# MAPK11 = details: read-out: apparent Kd; compound concentrations: 100 nM and 1000 nM (sheet 'Samples'), CATDS: 5.6945469434317497E-2; n = 1
# NLK = details: read-out: apparent Kd; compound concentrations: 100 nM and 1000 nM (sheet 'Samples'), CATDS: 5.1907933882023798E-2; n = 1
# RIPK3 = details: read-out: apparent Kd; compound concentrations: 100 nM and 1000 nM (sheet 'Samples'), CATDS: 4.0216087331075998E-2; n = 1
# SIK3 = details: read-out: apparent Kd; compound concentrations: 100 nM and 1000 nM (sheet 'Samples'), CATDS: 4.1962261561680501E-2; n = 1
# [1] = compound concentrations:100 nM and 1000 nM (sheet 'Samples')
compound,measurement,setting,value
Cl.c1ccc(-c2nc3n(c2-c2ccc4c(c2)OCO4)CCC3)nc1 [SB-400868-A],potency estimated from few doses,ACVR1B; [1],87 nM
same,potency estimated from few doses,CSNK1A1; [1],369 nM
same,potency estimated from few doses,CSNK1D; [1],150 nM
same,potency estimated from few doses,CSNK1E; [1],262 nM
same,potency estimated from few doses,MAP2K4,1900 nM
Cc1ccc2c(-c3ccnc(Nc4ccccc4)n3)c(-c3ccc(F)cc3)nn2n1 [GW833373X],potency estimated from few doses,"ACVR1B; compound concentrations: 100 nM and 1000 nM (sheet 'Samples'), CATDS: 8.2410499697195994E-2",193 nM
same,potency estimated from few doses,ACVR2B,1090 nM
same,potency estimated from few doses,"CSNK1A1; compound concentrations: 100 nM and 1000 nM (sheet 'Samples'), CATDS: 3.7842664233860401E-2",1640 nM
same,potency estimated from few doses,"CSNK1D; compound concentrations: 100 nM and 1000 nM (sheet 'Samples'), CATDS: 5.8055493904437101E-2",418 nM
same,potency estimated from few doses,"CSNK1E; compound concentrations: 100 nM and 1000 nM (sheet 'Samples'), CATDS: 4.09740757969334E-2",1190 nM
same,potency estimated from few doses,DDR1; CATDS: 5.25374061654219E-2,543 nM
same,potency estimated from few doses,DDR2; CATDS: 4.2392371826783903E-2,1050 nM
same,potency estimated from few doses,GAK; CATDS: 0.17328918321310699,56.5 nM
same,potency estimated from few doses,MAPK10; CATDS: 0.12973795747386199,87.1 nM
same,potency estimated from few doses,MAPK14; CATDS: 0.11490787983313,106 nM
same,potency estimated from few doses,MAPK8; CATDS: 3.7066716076187299E-2,1800 nM
same,potency estimated from few doses,MAPK9; CATDS: 0.1157117766231,105 nM
same,potency estimated from few doses,MAPKAPK2; CATDS: 0.100968971541066,132 nM
same,potency estimated from few doses,PKN3,1840 nM
same,potency estimated from few doses,PRKD2,511 nM
same,potency estimated from few doses,PRKD3,906 nM
same,potency estimated from few doses,RIPK2,520 nM
same,potency estimated from few doses,TGFBR1,909 nM
NC(=O)c1ccc2c(-c3ccnc(NCCCO)n3)c(-c3ccc(F)cc3)nn2c1 [GW581744X],potency estimated from few doses,"ACVR1B; compound concentrations: 100 nM and 1000 nM (sheet 'Samples'), CATDS: 5.1726105609422098E-2",678 nM
same,potency estimated from few doses,"CSNK1A1; compound concentrations: 100 nM and 1000 nM (sheet 'Samples'), CATDS: 4.4417171665787201E-2",1210 nM
same,potency estimated from few doses,"CSNK1D; compound concentrations: 100 nM and 1000 nM (sheet 'Samples'), CATDS: 0.12647868619351901",70.3 nM
same,potency estimated from few doses,"CSNK1E; compound concentrations: 100 nM and 1000 nM (sheet 'Samples'), CATDS: 7.8439067124282905E-2",202 nM
same,potency estimated from few doses,DDR1; CATDS: 4.5461807893970897E-2,1100 nM
same,potency estimated from few doses,DDR2; CATDS: 4.1041053531745197E-2,1740 nM
same,potency estimated from few doses,GAK; CATDS: 5.7317399451807E-2,485 nM
same,potency estimated from few doses,MAPK10; CATDS: 0.179195319148265,38 nM
same,potency estimated from few doses,MAPK11,495 nM
same,potency estimated from few doses,MAPK14; CATDS: 0.23382543991059199,25.3 nM
same,potency estimated from few doses,MAPK8; CATDS: 5.2366017866035799E-2,651 nM
same,potency estimated from few doses,MAPK9; CATDS: 0.113637290114738,86.9 nM
same,potency estimated from few doses,MAPKAPK2; CATDS: 0.15591620581864199,48 nM
same,potency estimated from few doses,NLK,670 nM
same,potency estimated from few doses,RIPK3,1940 nM
same,potency estimated from few doses,SIK3,1560 nM
CN(C)CCCNc1nccc(-c2c(-c3ccc(F)cc3)nn3cc(C(F)(F)F)ccc23)n1.CS(=O)(=O)O [GW618013A],potency estimated from few doses,"ACVR1B; compound concentrations: 100 nM and 1000 nM (sheet 'Samples'), CATDS: 0.30191803443786602",849 nM
same,potency estimated from few doses,"CSNK1D; compound concentrations: 100 nM and 1000 nM (sheet 'Samples'), CATDS: 0.30648491159914698",827 nM
same,potency estimated from few doses,"CSNK1E; compound concentrations: 100 nM and 1000 nM (sheet 'Samples'), CATDS: 0.19201098088976601",2340 nM
same,potency estimated from few doses,MAPK14; CATDS: 0.23713518302070899,1370 nM
